Bioassay records deposited in PubChem BioAssay by National Center for Advancing Translational Sciences (NCATS).
A selection: hits, their analogues and other compounds. The true share with any hit is near 6.1%.
D1 PAM: human D1 dopamine receptor positive modulation; P21728; HEK293 TREx D1 cells, calcium flux, dopamine EC20 potentiation; potentiation, % at 10 µM; actives 0.036% (n = 360,000); in the data active = potentiation above about 30%; also: 0% is about no effect
Target sequence (P21728 whole entry, looked up): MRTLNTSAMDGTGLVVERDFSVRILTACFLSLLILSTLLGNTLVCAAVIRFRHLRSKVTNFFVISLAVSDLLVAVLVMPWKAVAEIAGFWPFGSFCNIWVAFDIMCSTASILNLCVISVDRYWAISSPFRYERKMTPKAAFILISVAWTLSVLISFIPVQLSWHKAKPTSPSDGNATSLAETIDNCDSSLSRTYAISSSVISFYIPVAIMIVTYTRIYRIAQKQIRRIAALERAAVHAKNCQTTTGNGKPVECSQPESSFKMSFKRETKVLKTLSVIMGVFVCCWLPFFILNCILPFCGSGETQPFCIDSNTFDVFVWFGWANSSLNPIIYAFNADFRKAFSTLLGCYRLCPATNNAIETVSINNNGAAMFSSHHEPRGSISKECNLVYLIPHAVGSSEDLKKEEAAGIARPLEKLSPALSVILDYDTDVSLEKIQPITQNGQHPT
DRD3 antagonist: antagonists of human D3 dopamine receptor; P35462; D3R cells, DiscoveRx beta-arrestin luminescence, antagonist mode; active compounds read low; max response, negative = inhibition, %; actives 2.5% (n = 360,000); in the data active = max response below about -50%; inconclusive = no clear call, values can overlap the other calls; also: % is scaled to controls: 0 for no effect and ±100 for the full control effect
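Cells expressing the human receptor were seeded at 1500 cells/well, incubated overnight at 37 degrees C in 5% CO2, then exposed to library compounds with dopamine controls for 90 minutes at 37 degrees C before luminescent detection.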
D1 ag: activates the human D1 dopamine receptor. P21728. HEK293 T-REx D1 cells, calcium flux, agonist mode. activation, % at 2 µM. actives 1% (n = 360,000). AID 504660; in the data active = activation above about 30%; also: 0% is about no effect
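Agonism was scored from calcium flux recorded over 180 s (1 read/s) after pintool compound addition, following a 10-cycle baseline. Cells were inducible force-coupled HEK293 TREx D1, plated overnight at 30 C and loaded with no-wash calcium dye.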
DRD3 agonist: activates the human D3 dopamine receptor; P35462; D3R DiscoveRx beta-arrestin cells, luminescence, 90 min; max activation, %; actives 0.58% (n = 410,000); AID 652048; in the data active = max activation above about 30%; also: 0% is about no effect
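Agonist mode: compounds and dopamine controls were applied to plated cells for 90 min at 37 degrees C after an overnight attachment at 1500 cells/well. Luminescent read-out followed 30 - 60 minutes at room temperature with DiscoveRx detection reagent.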
D1 antagonist: antagonists of human D1 dopamine receptor. actives 3.2% (n = 360,000). AID 504652. HEK293 TREx D1 cells, calcium flux, dopamine EC80; active compounds read low. P21728. activity change, negative = inhibition, % at 10 µM; in the data active = activity change below about -30%; also: % is scaled to controls: 0 for no effect and ±100 for the full control effect
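Kinetic fluorescence of a calcium dye serves as the read-out. D1-expressing Hek293 Trex cells, induced overnight at 30 C, are exposed to compound for 180 s before an EC80 dopamine addition, then read 180 s further.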
The depositor's hits bear a star; ? = inconclusive; / = no result given.

SMILES | D1 PAM | DRD3 antagonist | D1 ag | DRD3 agonist | D1 antagonist
CN(/N=C/c1cc([N+](=O)[O-])ccc1O)c1ccccc1 | -7 | -20 | 2 | -5 | -12
CN(C)[C@@H]1C(=O)C(C(=O)NCN2CCCC2)=C(O)[C@@]2(O)C(=O)C3=C(O)c4c(O)cccc4[C@@](C)(O)C3C[C@@H]12 (stereo partly specified) | / | / | / | -26 | /
Cc1ccc(OCC(=O)OC2=C(C(=O)c3ccccc3)N(C)S(=O)(=O)c3ccccc32)cc1 | -7 | / | 0 | -14 | -16
COc1ccc(-c2oc3ccccc3c(=O)c2OC(=O)c2ccc(C)cc2)cc1 | 2 | -10 | 11 | 0 | -2
Cc1cccc(CC(C)NC(=O)c2cc(COc3ccc(C)c(C)c3)on2)n1 (stereo unspecified) | 2 | ? | 2 | -13 | -24
C=CCn1c(-c2cccc(Cl)c2)n[nH]c1=S | 0 | -57* | 1 | 5 | -3
CC(Nc1ccc(Cl)cc1)c1cc(Cl)ccc1O (stereo unspecified) | -9 | -55* | 4 | -1 | -10
O=C(Nc1ccc(C(F)(F)F)cc1)c1ccccc1Br | -7 | 2 | 4 | 4 | -38*
COc1cccc(NC(=O)c2c(N3CCCC3=O)c3cc(C)ccc3n2C)c1 | 1 | / | 0 | 7 | -4
CCN(CC)c1nc2c(S(=O)(=O)c3cccc(Cl)c3)nnn2c2ccsc12 | -6 | / | 4 | -5 | -40*
O=C(CNC(=O)c1cccc(Br)c1)N/N=C/c1cccs1 | -3 | -13 | 1 | -12 | 21
CCCn1c(N2CCN(CC(=O)NCc3cccs3)CC2)nc2ccccc21 | -3 | -67* | 1 | -3 | 7
CCOc1ccccc1NC(=O)c1ccccc1N(C)S(C)(=O)=O | 3 | ? | 2 | 16 | -8
Nc1cccc(-c2nc3ccc(C(=O)c4ccccc4)cc3[nH]2)c1 | -4 | -4 | 1 | 1 | -31*
COc1ccccc1-c1nc2c(c(SCC(=O)Nc3ccc(C)c(C)c3)n1)Cc1c(CO)cnc(C)c1O2 | -2 | / | 1 | 4 | -1
COc1ccc(N(CC(=O)Nc2ccc(C)cn2)S(=O)(=O)c2c(C)noc2C)cc1 | -4 | 24 | 0 | 0 | -80*
O=C(Nc1ccc(Cc2ccncc2)cc1)c1ccc(Cl)c([N+](=O)[O-])c1 | -6 | -29 | 8 | 0 | -34*
O=C(O/N=C1/CCCc2occc21)c1ccc(Cl)cc1Cl | 3 | -8 | 4 | -1 | -33*
NS(=O)(=O)c1ccc(NC(=O)c2cccc(N3C(=O)c4ccccc4C3=O)c2)cc1 | -8 | 1 | 2 | -10 | 0
Clc1ccc2scc(CN3CCCCC3)c2c1 | -8 | -88* | 3 | -58 | -1
Cc1ccnc(NC(=O)c2ccc(C(=O)c3ccccc3)cc2)c1 | -2 | -55* | 2 | -8 | -2
Nc1c(C(=O)c2ccc(F)cc2)sc(Nc2ccccc2F)c1S(=O)(=O)c1ccc(Br)cc1 | -3 | / | 83* | -10 | -26
Cc1ccc(N2CCN(CC(O)COc3ccccc3)CC2)cc1 (stereo unspecified) | -1 | -54* | 2 | -17 | 1
COc1cc(C(=O)NCCC2=CCCCC2)cc(OC)c1OC | -5 | -62* | 0 | -8 | 20
Cc1cc(C)n(-c2ccc(C(=O)Nc3cccc([N+](=O)[O-])c3)cc2)n1 | -3 | -27 | 13 | -13 | -36*
SMILES | D1 PAM | DRD3 antagonist | D1 ag | DRD3 agonist | D1 antagonist
COc1ccc(CCNC(=O)CSc2cn(Cc3cccc(C)c3)c3ccccc23)cc1OC | 1 | -17 | 34* | -1 | 10
CC1([N+](=O)[O-])COC2(OC1)C(=O)Nc1ccccc12 (stereo unspecified) | -4 | 0 | 2 | -11 | -8
Cc1ccccc1C(=O)Nc1nnc(S(=O)(=O)N2CCc3ccccc32)s1 | -5 | / | 4 | -2 | 5
Cc1ccc(C)c(NC(=O)c2nnn(Cc3ccccc3)c2N)c1 | 4 | 5 | 17 | -4 | 25
CCc1nc2c(OCC(=O)N3CCOCC3)cccn2c1N(C)C(=O)COc1ccccc1 | / | -53* | / | 2 | /
N#Cc1c(C(F)(F)F)cc(-c2cccs2)nc1SCC(=O)Nc1cccc(Cl)c1 | -4 | / | 47* | 9 | 14
CCc1cc2c(cc3c(=O)n(CC(=O)NCc4cc(Br)ccc4OC)ncn32)s1 | -5 | / | 3 | -1 | 5
CC(=O)Nc1c(C(=O)Nc2ccccc2F)oc2ccccc12 | 0 | / | 0 | -15 | 0
CCCCNc1c(-c2ccc(-c3ccc(C(C)=O)cc3)c(OC)c2)nc2cc(C)ccn12 | / | 39 | / | -20 | /
NCCOc1ccccc1Cc1ccccc1 | -24 | -64* | 62* | -12 | -55*
Cc1oc2ncn(C)c(=O)c2c1C(=O)NCCCN(Cc1ccccc1)C(C)C | -1 | / | 2 | 5 | 0
Cc1c(Cl)cccc1NC(=O)Cn1c(=O)n(Cc2nc(-c3ccccc3)no2)c(=O)c2cc3c(cc21)OCO3 | -2 | / | 7 | -5 | 1
CC(C)CC(=O)Nc1nc2c(s1)CC(C(C)(C)C)CC2 (stereo unspecified) | -2 | / | 5 | -24 | 1
CC(C)OCCCN1C(=O)c2[nH]nc(-c3ccccc3O)c2C1c1ccc(OCc2ccccc2)cc1 (stereo unspecified) | 3 | / | -1 | 4 | 1
CC(=O)C(Sc1nc(-c2ccccc2Cl)nc2c1c(=O)n(C)c(=O)n2C)C(=O)N(C)C (stereo unspecified) | 6 | / | 0 | 3 | 4
CCc1ccc(NC(=S)NC2CC3CCC(C2)N3Cc2ccco2)cc1 (stereo unspecified) | -3 | ? | 20 | -24 | -77*
CC1(Oc2cccc(F)c2)CCN(Cc2ccc3ccccc3c2)C1 (stereo unspecified) | / | -117* | / | -11 | /
CCc1ccc(N2C(=O)CS(=O)(=O)C23C(=O)N(Cc2ccccc2)c2ccccc23)cc1 (stereo unspecified) | 3 | / | 1 | 6 | -14
Cc1cccc(-c2cc(C(=O)Nc3ccncc3)c3ccccc3n2)c1 | -7 | 100 | 0 | 35* | -41*
COc1cccc(NC(=O)c2cnn(-c3ccccc3)c2-n2cccc2)c1 | -6 | / | 5 | 10 | -1
COc1ccc(CCNC(=O)c2ccc(Cn3c(=O)c4ccccc4n(Cc4cccc(Cl)c4)c3=O)cc2)cc1OC | 1 | / | 7 | 4 | -8
COc1ccc(-c2nc3nc(C)cc(Nc4ccc(C(C)=O)cc4)n3n2)cc1 | 1 | / | 3 | 4 | -1
Clc1ccc(C2CC(c3ccco3)n3ncnc3N2)cc1Cl (stereo unspecified) | -6 | -58* | 14 | 2 | -11
O=C(Nc1ccc(-c2csc(Nc3ccccc3)n2)cc1)c1cccc(C(F)(F)F)c1 | -5 | 30 | 3 | -7 | -47*
Cc1ccc(C2=NN(C(=O)CNCCO)C(c3cccs3)C2)cc1 (stereo unspecified) | -5 | 3 | 2 | 3 | -33*
